According to PubChem BioAssay (NCI):
This is part of a sample that, as a whole, favours compounds with a hit. Of some 79,000 tested, about 15% had one in any assay. A number with no mark means an inactive call. The source made the active and inactive calls. Cut-off read from the data, not from the text of the source: active = growth inhibition above about 70%; inactive = the rest.

Columns and labels:
[1] = NCI Yeast Anticancer Drug Screen. Data for the rad52 strain (AID 147);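 note: 0% = growth of vehicle-treated control cultures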; settings: S. cerevisiae rad52 mutant growth inhibition, hits give high values
Outline: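 Screen used a yeast mutant impaired in DNA repair. After compound exposure, growth was measured. Values reflect inhibition compared with vehicle-treated cells.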

[2] = NCI Yeast Anticancer Drug Screen. Data for the rad50EPP+ strain (AID 151);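 note: 0% = growth of vehicle-treated control cultures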; settings: S. cerevisiae rad50 mutant strain, hits give high values
Outline: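 Exposing the rad50EPP+ strain to each compound, growth was compared with vehicle-only cultures to give inhibition.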

[3] = NCI Yeast Anticancer Drug Screen. Data for the mgt1 strain (AID 153); settings: S. cerevisiae mgt1 mutant growth inhibition, hits give high values
Outline: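 Genetically defined yeast (mgt1) treated with compound; inhibition of growth expressed against vehicle-treated controls.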

[4] = NCI Yeast Anticancer Drug Screen. Data for the rad50 strain (AID 155);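 note: 0% = growth of vehicle-only cultures of the same strain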; settings: S. cerevisiae rad50 strain growth inhibition, hits give high values
Outline: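 Yeast carrying a defined DNA repair defect were exposed to test compounds, and growth was compared with vehicle-treated controls to give percent inhibition.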

[5] = NCI Yeast Anticancer Drug Screen. Data for the mec2-1 strain (AID 157); settings: S. cerevisiae mec2-1 strain, hits give high values
Outline: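 Readout is yeast growth inhibition, normalised to vehicle-treated controls, in the mec2-1 strain exposed to compound.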

[6] = NCI Yeast Anticancer Drug Screen. Data for the rad14 strain (AID 159);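 note: 0% = growth of vehicle-treated control cultures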; settings: S. cerevisiae rad14 strain growth inhibition, hits give high values
Outline: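 Yeast cells carrying a defined DNA-repair defect were exposed to compounds, and growth inhibition was calculated relative to vehicle-treated control cultures.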

[7] = NCI Yeast Anticancer Drug Screen. Data for the sgs1 mgt1 strain (AID 161);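 note: 0% = growth of cultures given vehicle only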; settings: S. cerevisiae sgs1 mgt1 strain, hits give high values
Outline: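 Compounds are added to genetically altered yeast, and growth is compared with cultures given vehicle alone to give percent inhibition.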

[8] = NCI Yeast Anticancer Drug Screen. Data for the CLN2oe strain (AID 163);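 note: 0% = growth of vehicle-only control cultures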; settings: S. cerevisiae CLN2oe strain, hits give high values
Outline: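 Values reflect how much compound exposure reduced yeast growth, referenced to vehicle-exposed cells. Assay organism is a strain with a defined genetic change affecting cell-cycle control.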

[9] = NCI Yeast Anticancer Drug Screen. Data for the bub3 strain (AID 167); settings: S. cerevisiae bub3 mutant strain, hits give high values
Outline: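 Compounds were applied to a genetically altered yeast strain carrying a cell-cycle control defect. Growth inhibition was scored against vehicle-treated controls.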

[10] = NCI Yeast Anticancer Drug Screen. Data for the wt2 strain (AID 169);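 note: 0% = growth of vehicle-treated yeast cultures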; settings: S. cerevisiae wt2 strain growth inhibition, hits give high values
Outline: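 Values express reduction in yeast growth under compound treatment, referenced to vehicle-treated cells.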

[11] = NCI Yeast Anticancer Drug Screen. Data for the mlh1 strain (AID 171);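 note: 0% = growth of vehicle-treated control cultures of the same strain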; settings: S. cerevisiae mlh1 strain growth inhibition, hits give high values
Outline: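 Steps: expose the defined-mutant yeast strain to compound; expose a parallel culture to vehicle; measure growth; express compound effect as inhibition relative to the vehicle culture.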

[12] = NCI Yeast Anticancer Drug Screen. Data for the sgs1 strain (AID 173);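 note: 0% = growth of vehicle-only control cultures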; settings: S. cerevisiae sgs1 mutant, hits give high values
Outline: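 Treat defined-mutant yeast with compound; measure growth; calculate inhibition relative to vehicle-treated cells.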

[13] = NCI Yeast Anticancer Drug Screen. Data for the mlh1 rad18 strain (AID 175); settings: S. cerevisiae mlh1 rad18 strain growth inhibition, hits give high values
Outline: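 Test agents were incubated with a yeast strain of defined genotype (DNA damage repair defect). Inhibition of growth was derived by comparison with vehicle-exposed cultures.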

[14] = NCI Yeast Anticancer Drug Screen. Data for the rad18 strain (AID 177); settings: S. cerevisiae rad18 mutant growth inhibition, hits give high values
Outline: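 A genetically defined yeast mutant impaired in DNA damage repair was treated with test compounds, then its growth was measured against cultures receiving vehicle alone.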

[15] = at 5.0 µM (retest, dose inferred, filed as 0.5)
[16] = at 50.0 µM (retest, dose inferred, filed as 5.0)

With CCOC(=O)CC1(C(=O)OCC)c2[nH]c3ccccc3c2CCN1Cc1ccccc1 (stereo not given) the growth inhibition ([1]; at 1.2 µM) was -1%, the growth inhibition ([1]; at 3.7 µM) was 0% and the growth inhibition ([1]; at 11.0 µM) was 1%. It also gave a growth inhibition ([1]; at 33.0 µM) of 7%, a growth inhibition ([1]; at 100.0 µM) of 45% and a growth inhibition ([2]; at 1.2 µM) of -7%. For the same molecule, the growth inhibition ([2]; at 3.7 µM) was -7%, the growth inhibition ([2]; at 11.0 µM) was -11% and the growth inhibition ([2]; at 33.0 µM) was -9%. The growth inhibition ([2]; at 100.0 µM) was 0%, the growth inhibition ([3]; at 1.2 µM) was -2% and the growth inhibition ([3]; at 3.7 µM) was -1%. For the same molecule, the growth inhibition ([3]; at 11.0 µM) was 1%, the growth inhibition ([3]; at 33.0 µM) was 3% and the growth inhibition ([3]; at 100.0 µM) was 50%. It also gave a growth inhibition ([4]; at 1.2 µM) of -2%, a growth inhibition ([4]; at 3.7 µM) of -2% and a growth inhibition [4, 15] of 50%. The growth inhibition ([4]; at 11.0 µM) was 5%, the growth inhibition ([4]; at 33.0 µM) was 5% and the growth inhibition [4, 16] was 50%. For the same molecule, the growth inhibition ([4]; at 50.0 µM) was 70.9% (active), the growth inhibition ([4]; at 100.0 µM) was 38% and the growth inhibition ([5]; at 1.2 µM) was -3%. For the same molecule, the growth inhibition ([5]; at 3.7 µM) was -4%, the growth inhibition [5, 15] was 13% and the growth inhibition ([5]; at 11.0 µM) was -5%. It also gave a growth inhibition ([5]; at 33.0 µM) of -2%, a growth inhibition [5, 16] of 13% and a growth inhibition ([5]; at 50.0 µM) of 61.2%. It also gave a growth inhibition ([5]; at 100.0 µM) of 50%, a growth inhibition ([6]; at 1.2 µM) of 1% and a growth inhibition ([6]; at 3.7 µM) of 1%. The growth inhibition ([6]; at 11.0 µM) was 1%, the growth inhibition ([6]; at 33.0 µM) was 3% and the growth inhibition ([6]; at 100.0 µM) was 33%. The growth inhibition [7, 15] was 43%, the growth inhibition [7, 16] was 43% and the growth inhibition ([7]; at 50.0 µM) was 62%. For the same molecule, the growth inhibition ([8]; at 1.2 µM) was -1%, the growth inhibition ([8]; at 3.7 µM) was 2% and the growth inhibition ([8]; at 11.0 µM) was 4%. The growth inhibition ([8]; at 33.0 µM) was 12%, the growth inhibition ([8]; at 100.0 µM) was 74% (active) and the growth inhibition ([9]; at 1.2 µM) was -3%. For the same molecule, the growth inhibition ([9]; at 3.7 µM) was -7%, the growth inhibition [9, 15] was 6% and the growth inhibition ([9]; at 11.0 µM) was 8%. It also gave a growth inhibition ([9]; at 33.0 µM) of 26%, a growth inhibition [9, 16] of 6% and a growth inhibition ([9]; at 50.0 µM) of 55.1%. It also gave a growth inhibition ([9]; at 100.0 µM) of 37%, a growth inhibition ([10]; at 1.2 µM) of -1% and a growth inhibition ([10]; at 3.7 µM) of 0%. For the same molecule, the growth inhibition ([10]; at 11.0 µM) was 0%, the growth inhibition ([10]; at 33.0 µM) was 2% and the growth inhibition ([10]; at 100.0 µM) was 45%. The growth inhibition ([11]; at 1.2 µM) was -4%, the growth inhibition ([11]; at 3.7 µM) was -3% and the growth inhibition ([11]; at 11.0 µM) was -2%. It also gave a growth inhibition ([11]; at 33.0 µM) of 11%, a growth inhibition ([11]; at 100.0 µM) of 45% and a growth inhibition ([12]; at 1.2 µM) of -4%. For the same molecule, the growth inhibition ([12]; at 3.7 µM) was -7%, the growth inhibition ([12]; at 11.0 µM) was -5% and the growth inhibition ([12]; at 33.0 µM) was 0%. It also gave a growth inhibition ([12]; at 100.0 µM) of 40%, a growth inhibition [13, 15] of 31% and a growth inhibition [13, 16] of 31%. It also gave a growth inhibition ([13]; at 50.0 µM) of 65.2%, a growth inhibition ([14]; at 1.2 µM) of -3% and a growth inhibition ([14]; at 3.7 µM) of -15%. It also gave a growth inhibition ([14]; at 11.0 µM) of 8%, a growth inhibition ([14]; at 33.0 µM) of 3% and a growth inhibition ([14]; at 100.0 µM) of 35%.
